Assay results published in the supplement of paper PMC10498489.
The campaign covered roughly 2,300 compounds. About 330 (14%) showed activity. These entries were drawn from the full list. Unmarked numbers belong to inactive results.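 The calls were made as follows: active = median modified Z-score above 1.96; inactive = 1.96 or below.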

test system: HepG2 Srxn1-GFP reporter cells (+30 nM CDDO-Me); test: Srxn1-GFP intensity median modified Z-score relative to plate median; higher = stronger NRF2 / oxidative stress reporter activation, active = hit call of the paper; details: 10 µM; exposure time: 24h
In short: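 Compound at 10 μM was applied with an NRF2 activator at 30 nM to HepG2 Srxn1-GFP BAC reporter cells for 24 h, in DMSO at no more than 0.1%, using three replicate 96-well plates seeded at 20,000 cells per well. Fixed, Hoechst-stained cells were imaged confocally and cytoplasmic GFP was scored for each cell, with images under 100 cells left out. The figure reported is the replicate median of the per-plate modified Z-score of GFP intensity. Scaling relied on 1.4826 × median absolute deviation.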

With O=C(Oc1cccc2cccnc12)c1ccccc1 [euspeclibcmpd773] the “Srxn1-GFP intensity median modified Z-score” value was 12.8 (active).
In the case of CC(C)C(C)/C=C/C(C)C1CCC2C3=CC=C4CC(O)CCC4(C)C3CCC21C (stereo not given) [euspeclibcmpd1597], the “Srxn1-GFP intensity median modified Z-score” value is reported as 5.02 (active).
In the case of C=C1CC[C@H](O)C/C1=C/C=C1\CCC[C@]2(C)C([C@H](C)/C=C/[C@H](C)C(C)C)CC[C@@H]12 (stereo not given in full) [euspeclibcmpd112], the “Srxn1-GFP intensity median modified Z-score” value is reported as 2.55 (active).
C=C1CC[C@H](O)C/C1=C/C=C1\CCCC2(C)C1CCC2C(C)CCCC(C)C (stereo not given in full) [euspeclibcmpd353] was tested, and the “Srxn1-GFP intensity median modified Z-score” value was 2.95 (active).
For C[C@@H]1CC2C3CC=C4CC(=O)C=C[C@]4(C)[C@@]3(Cl)[C@@H](O)C[C@]2(C)[C@@]1(OC(=O)c1ccco1)C(=O)CCl (stereo not given in full) [euspeclibcmpd756], the “Srxn1-GFP intensity median modified Z-score” value was 2.37 (active).
With CCCCCCCCCCCCCCCCC(C(=O)O)C(O)(CC(=O)O)C(=O)O (stereo not given) [euspeclibcmpd1735] the “Srxn1-GFP intensity median modified Z-score” value was 3.83 (active).
CC(C)Cn1c(=O)n(C)c(=O)c2nc[nH]c21 [euspeclibcmpd1808] was tested, and the “Srxn1-GFP intensity median modified Z-score” value was 11.6 (active).
For COc1ccc2c(c1)C(=O)/C(=C\c1ccc(OC)c(O)c1)CO2, the “Srxn1-GFP intensity median modified Z-score” value was 3.46 (active).
With COc1ccc2c(c1)OC/C(=C\c1ccc(OC)c(O)c1)C2=O [euspeclibcmpd1638] the “Srxn1-GFP intensity median modified Z-score” value was 19.3 (active).
In the case of COC(=O)/C=C/C(=O)OC [euspeclibcmpd923], the “Srxn1-GFP intensity median modified Z-score” value is reported as 6.34 (active).
With CCN(CC)Cc1ccc(N=c2cc[nH]c3cc(Cl)ccc23)cc1O [euspeclibcmpd22] the “Srxn1-GFP intensity median modified Z-score” value was 3.72 (active).
For N=c1[nH]c(=S)c2ncn(C3O[C@H](CO)[C@@H](O)[C@H]3O)c2[nH]1 (stereo not given in full) [euspeclibcmpd1778], the “Srxn1-GFP intensity median modified Z-score” value was 41.1 (active).
For N=c1ncn([C@@H]2O[C@H](CO)[C@@H](O)[C@H]2O)c(=O)[nH]1 [euspeclibcmpd436], the “Srxn1-GFP intensity median modified Z-score” value was 15.1 (active).
For CC(=O)C12OC(C)(c3ccccc3)OC1CC1C3CC=C4CC(=O)CCC4(C)C3CCC12C (stereo not given) [euspeclibcmpd1961], the “Srxn1-GFP intensity median modified Z-score” value was 5.88 (active).
With CC(=O)C1CCC2C3CC=C4CC(=O)CC[C@]4(C)C3CC[C@]12C (stereo not given in full) [euspeclibcmpd251] the “Srxn1-GFP intensity median modified Z-score” value was 2.27 (active).
CCCCCC(=O)O[C@]1(C(C)=O)CCC2C3CC=C4CC(=O)CC[C@]4(C)C3CC[C@@]21C (stereo not given in full) [euspeclibcmpd155] was tested, and the “Srxn1-GFP intensity median modified Z-score” value was 13.5 (active).

Going from O=C(Oc1cccc2cccnc12)c1ccccc1Cl to Cc1ccc(C(=O)Oc2cccc3cccnc23)cc1, the “Srxn1-GFP intensity median modified Z-score” value falls from 1.65 to 0.989.

Going from CC/C=C\C/C=C\C/C=C\C/C=C\C/C=C\CCCC(=O)OCC [euspeclibcmpd997] to CCCCCCCCCCCCC(C(=O)O)C(C)C(=O)O (stereo not given) [euspeclibcmpd1524], the “Srxn1-GFP intensity median modified Z-score” value falls from 0.696 to 0.456.

Compared with C[C@H]1[C@H]2CCC3C4CC=C5C[C@@H](N(C)C)CC[C@]5(C)C4CC[C@@]32CN1C (stereo not given in full) [euspeclibcmpd1801], CC(=O)C1CCC2C3CC=C4C[C@@H](O)CC[C@]4(C)C3CC[C@]12C (stereo not given in full) [euspeclibcmpd1041] is higher in “Srxn1-GFP intensity median modified Z-score” value: -0.317 for the first, 0.815 for the second.

Going from CC(C)CCCC(C)[C@H]1CCC2C3CC=C4C[C@@H](O)CC[C@]4(C)C3CC[C@@]21C (stereo not given in full) [euspeclibcmpd354] to CCC(/C=C/[C@@H](C)[C@H]1CCC2C3CC=C4C[C@@H](O)CC[C@]4(C)C3CC[C@@]21C)C(C)C (stereo not given in full) [euspeclibcmpd1549], the “Srxn1-GFP intensity median modified Z-score” value falls from 0.396 to -0.0971.

Compared with CC(=O)OC1CCC2(C)C(=CC=C3C2CCC2(C)C3CCC2C(C)/C=C/C(C)C(C)C)C1(C)C (stereo not given) [euspeclibcmpd1343], CC(C)CCCC(C)C1CCC2C3=CCC4CC(O)CCC4(C)C3CCC21C (stereo not given) [euspeclibcmpd1991] is lower in “Srxn1-GFP intensity median modified Z-score” value: 1.93 for the first, -0.131 for the second.

Going from CC(=O)Nc1ccc(S(=O)(=O)N=c2o[nH]c(C)c2C)cc1 [euspeclibcmpd798] to Nc1ccc(S(=O)(=O)N=c2cnc3ccccc3[nH]2)cc1 [euspeclibcmpd2157], the “Srxn1-GFP intensity median modified Z-score” value rises from -0.176 to 0.000648.

Going from CC(=O)N[C@H]1[C@H]([C@H](O)[C@H](O)CO)O[C@](O)(C(=O)O)C[C@@H]1O [euspeclibcmpd2223] to OC[C@@H](O)[C@H](O)[C@@H](O)[C@H](O)CO [euspeclibcmpd2232], the “Srxn1-GFP intensity median modified Z-score” value rises from -0.0326 to 0.317.

Going from CC(C)C(N)C(=O)OCC(CO)OCn1cnc2c(=O)[nH]c(=N)[nH]c21 (stereo not given) [euspeclibcmpd624] to CC(O)Cn1cnc2c1c(=O)n(C)c(=O)n2C (stereo not given) [euspeclibcmpd1230], the “Srxn1-GFP intensity median modified Z-score” value rises from -0.125 to 0.0469.

Going from C[C@H]1CC2C3CC=C4CC(=O)C=C[C@]4(C)[C@@]3(F)[C@@H](O)C[C@]2(C)[C@@]1(O)C(=O)COP(=O)(O)O (stereo not given in full) [euspeclibcmpd2288] to CCC(=O)O[C@]1(C(=O)CCl)[C@@H](C)CC2C3CC=C4CC(=O)C=C[C@]4(C)[C@@]3(F)[C@@H](O)C[C@@]21C (stereo not given in full) [euspeclibcmpd633], the “Srxn1-GFP intensity median modified Z-score” value rises from -0.294 to 0.492.

Going from CNCc1ccccc1 [euspeclibcmpd1631] to CCn1c(O)c(-c2ccccc2)[nH]c1=O [euspeclibcmpd780], the “Srxn1-GFP intensity median modified Z-score” value falls from -0.463 to -0.504.

Compared with CC(CN(C)C)CN1c2ccccc2Sc2ccccc21 (stereo not given) [euspeclibcmpd308], CN1C(C(=O)N=c2cccc[nH]2)C(=O)c2ccccc2S1(=O)=O (stereo not given) [euspeclibcmpd238] is lower in “Srxn1-GFP intensity median modified Z-score” value: -0.246 for the first, -0.406 for the second.

Going from CCC(=O)OCC(=O)C1(OC(=O)CC)C(C)CC2C3CC=C4CC(=O)C=CC4(C)C3(Cl)C(O)CC21C (stereo not given) [euspeclibcmpd31] to CCCC(=O)O[C@]1(C(=O)CO)CCC2[C@@H]3CC=C4CC(=O)CC[C@]4(C)C3[C@@H](O)C[C@@]21C (stereo not given in full) [euspeclibcmpd566], the “Srxn1-GFP intensity median modified Z-score” value falls from -0.85 to -0.863.

Going from NC[C@@H]1CC[C@@H](N)[C@@H](O[C@H]2[C@H](O)[C@@H](O[C@H]3O[C@H](CO)[C@@H](O)[C@H](N)[C@H]3O)[C@H](N)C[C@@H]2N)O1 [euspeclibcmpd1045] to OC[C@H]1O[C@H](OC[C@H]2O[C@@H](O)[C@H](O)[C@@H](O)[C@@H]2O)[C@H](O)[C@@H](O)[C@H]1O [euspeclibcmpd1651], the “Srxn1-GFP intensity median modified Z-score” value falls from -0.0322 to -0.055.

Compared with CCOc1ccc(C(=O)c2cc(O)c(OC)c(OC)c2O)cc1 [euspeclibcmpd2089], COc1ccc(-c2cc(=O)c3c(O)cc(OC)c(OC)c3o2)c(OC)c1 [euspeclibcmpd1657] is higher in “Srxn1-GFP intensity median modified Z-score” value: -0.551 for the first, 0.259 for the second.

First: CCCCCCCCCCCCCCC(C(=O)OC)C(O)(CC(=O)OC)C(=O)OC (stereo not given) [euspeclibcmpd2214]
Second: CC(C)(CO)C(=O)C(O)NCCCO (stereo not given) [euspeclibcmpd2342]
The “Srxn1-GFP intensity median modified Z-score” value of the first is lower: -0.435 for the first, -0.119 for the second.

Compared with CC(C)Cn1c(=O)n(C)c(=O)c2nc[nH]c21 [euspeclibcmpd2061], Cn1c(=O)c2nc[nH]c2n(C)c1=O [euspeclibcmpd290] is lower in “Srxn1-GFP intensity median modified Z-score” value: 0.0284 for the first, -0.062 for the second.

Going from COc1ccc(Cc2c[nH]c(=N)[nH]c2=N)cc1OC [euspeclibcmpd456] to COc1cc2c(cc1OC)-c1c(oc3cc(O)cc(O)c3c1=O)CO2 [euspeclibcmpd2244], the “Srxn1-GFP intensity median modified Z-score” value falls from -0.0911 to -0.157.

Going from COc1ccc([C@@H]2CC(=O)c3c(O)cc(O)cc3O2)cc1O [euspeclibcmpd1483] to COc1ccc(/C=C2/COc3ccc(Br)cc3C2=O)cc1O, the “Srxn1-GFP intensity median modified Z-score” value rises from 0.0163 to 1.17.

Compared with COC(=O)/C=C/c1cc(OC)c(OC)c(OC)c1 [euspeclibcmpd2136], CON=C(C(=O)NC1C(=O)N2C(C(=O)OCOC(=O)C(C)(C)C)=C(/C=C\c3scnc3C)CSC12)c1csc(=N)[nH]1 (stereo not given) [euspeclibcmpd753] is lower in “Srxn1-GFP intensity median modified Z-score” value: 0.7 for the first, 0.022 for the second.

Going from COC(=O)/C=C/C(C)=C/C=C/C(C)=C/C=C/C=C(C)/C=C/C=C(C)/C=C/C(=O)O [euspeclibcmpd2376] to CON=C(C(=O)NC1C(=O)N2C(C(=O)OC(C)OC(C)=O)=C(COC(N)=O)CSC12)c1ccco1 (stereo not given) [euspeclibcmpd658], the “Srxn1-GFP intensity median modified Z-score” value rises from -0.19 to 0.198.

Going from COCCN(Cc1ccccn1)C(=O)C1CCN(C)C(=O)C1 (stereo not given) to CCOc1ccc(S(=O)(=O)O)c2cccnc12 [euspeclibcmpd2064], the “Srxn1-GFP intensity median modified Z-score” value falls from 0.317 to 0.0425.

First: CC1(C)SC2C(NC(=O)[C@@H](NC(=O)N3CCNC3=O)c3ccccc3)C(=O)N2C1C(=O)O (stereo not given in full) [euspeclibcmpd2116]
Second: CON=C(C(=O)NC1C(=O)N2C(C(=O)O)=C(COC(N)=O)CSC12)c1ccco1 (stereo not given) [euspeclibcmpd2072]
The “Srxn1-GFP intensity median modified Z-score” value of the first is higher: -0.415 for the first, -0.532 for the second.

Going from N=c1[nH]cnc2c1ncn2[C@@H]1O[C@H](CO)[C@@H](O)[C@H]1O [euspeclibcmpd2100] to NC(=O)c1ncn(C2O[C@H](CO)[C@@H](O)[C@H]2O)c1N (stereo not given in full) [euspeclibcmpd855], the “Srxn1-GFP intensity median modified Z-score” value rises from -0.0799 to 0.445.

Going from N=c1ccn(C2O[C@H](CO)[C@@H](O)[C@H]2O)c(=O)[nH]1 (stereo not given in full) [euspeclibcmpd2152] to O=c1ccn([C@@H]2O[C@H](CO)[C@@H](O)[C@H]2O)c(=O)[nH]1 [euspeclibcmpd2258], the “Srxn1-GFP intensity median modified Z-score” value falls from -0.285 to -0.304.

First: Cc1c(NS(=O)(=O)C(C)C)c(=O)n(-c2ccccc2)n1C
Second: Cc1c(NC(=O)c2ccsc2)c(=O)n(-c2ccccc2)n1C
The “Srxn1-GFP intensity median modified Z-score” value of the first is higher: 1.19 for the first, 0.403 for the second.

First: CC(C)(CO)C(=O)C(O)NCCCO (stereo not given) [euspeclibcmpd2316]
Second: CCCCC(=O)O[C@]1(C(=O)CO)CCC2C3CC=C4CC(=O)CC[C@]4(C)C3[C@@H](O)C[C@@]21C (stereo not given in full) [euspeclibcmpd786]
The “Srxn1-GFP intensity median modified Z-score” value of the first is higher: -0.0436 for the first, -0.698 for the second.

Going from N=c1ccn(C2CSC(CO)O2)c(=O)[nH]1 (stereo not given) [euspeclibcmpd613] to C[C@]12CCC(=O)CC1=CCC1C2C(=O)C[C@@]2(C)C1CC[C@]2(O)C(=O)CO (stereo not given in full) [euspeclibcmpd1248], the “Srxn1-GFP intensity median modified Z-score” value rises from -0.762 to -0.459.

Compared with Cc1noc(C)c1S(=O)(=O)N1CCN(C(=O)C2=COCCO2)CC1, CC(=O)[C@@]1(O)CCC2C3CC=C4CC(=O)CC[C@]4(C)C3CC[C@@]21C (stereo not given in full) [euspeclibcmpd1279] is lower in “Srxn1-GFP intensity median modified Z-score” value: 1.2 for the first, -0.195 for the second.

Going from COC(=O)C[C@H]1C(C)(C)[C@@H](O)C2CC3=C4C=C(OC)O[C@@H](c5ccoc5)[C@]4(C)CCC3[C@@]1(C)C2=O (stereo not given in full) [euspeclibcmpd1395] to CC(=O)OCC(=O)C1CCC2C3CC=C4CC(=O)CC[C@]4(C)C3CC[C@]12C (stereo not given in full) [euspeclibcmpd6], the “Srxn1-GFP intensity median modified Z-score” value falls from 1.94 to -0.444.

In the case of CO[C@H]1C[C@H](O[C@@H]2C(C)C(=O)O[C@H](C)[C@H](C)[C@H](OC(C)=O)C(C)C(=O)[C@@]3(CO3)C[C@H](C)[C@H](OC3O[C@H](C)C[C@H](N(C)C)[C@H]3OC(C)=O)[C@H]2C)O[C@@H](C)[C@@H]1OC(C)=O (stereo not given in full) [euspeclibcmpd623], the “Srxn1-GFP intensity median modified Z-score” value is reported as -0.159.
